Values joined by “and” are separate entries in the source; they are usually repeats but may differ in a detail not shown here. Equal values may be shown once. About 2,000 (36%) of roughly 5,500 compounds were called active. Another 18% or so got no clear call; they are omitted. Cut-off read from the data, not from the text of the source: active = normalized growth mostly below about 0.91 (no sharp cut-off); inconclusive = no clear call, values can overlap the other calls; inactive = mostly above about 0.92. The list shows a part of the results.
Assay: chemical genetic growth profiling, strain panel (AID 1159580);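 note: tested at 20 µM; growth read once vehicle control cultures reached saturation at 30 °C; 1 = growth at the plate median or of vehicle wells; lower values mean less growth of the strain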
Conditions: growth OD

Measured: normalized growth

O=C1OC(=O)C2C3CCC(O3)C12 (stereo not given)
active: S. cerevisiae deletion strains, locus YLR113W, strain HOG1, hits give low values 0.843 | S. cerevisiae deletion strains, locus YNL298W, strain CLA4, hits give low values 0.901
inactive: S. cerevisiae deletion strains, locus YKL009W, strain mrt4, hits give low values 0.895 | S. cerevisiae deletion strains, locus YKL068W, hits give low values 1 | S. cerevisiae deletion strains, locus YKL085W, strain MDH1 (second series), hits give low values 1.01 | S. cerevisiae deletion strains, locus YKL085W, strain MDH1, hits give low values 1.01 | S. cerevisiae deletion strains, locus YKL160W, strain elf1, hits give low values 1.04 | S. cerevisiae deletion strains, locus YKL190W, strain CNB1, hits give low values 0.991 | S. cerevisiae deletion strains, locus YKR001C, strain vps1, hits give low values 0.95 | S. cerevisiae deletion strains, locus YKR026C, strain gcn3, hits give low values 1 | S. cerevisiae deletion strains, locus YKR091W, strain srl3, hits give low values 1.01 | S. cerevisiae deletion strains, locus YLL001W, strain dnm1, hits give low values 0.995 | S. cerevisiae deletion strains, locus YLL026W, hits give low values 1 | S. cerevisiae deletion strains, locus YLL041C, strain sdh2, hits give low values 1.02 | S. cerevisiae deletion strains, locus YLR027C, strain aat2, hits give low values 0.994 | S. cerevisiae deletion strains, locus YLR039C, strain RIC1, hits give low values 1.06 | S. cerevisiae deletion strains, locus YLR058C, strain SHM2, hits give low values 1.01 | S. cerevisiae deletion strains, locus YLR102C, strain apc9, hits give low values 0.972 | S. cerevisiae deletion strains, locus YLR221C, strain rsa3, hits give low values 0.983 | S. cerevisiae deletion strains, locus YLR258W, strain gsy2, hits give low values 1.02 | S. cerevisiae deletion strains, locus YLR262C, strain YPT6 (second series), hits give low values 1.06 | S. cerevisiae deletion strains, locus YLR262C, strain YPT6, hits give low values 1.06 | S. cerevisiae deletion strains, locus YLR268W, strain sec22, hits give low values 0.979 | S. cerevisiae deletion strains, locus YLR320W, strain mms22, hits give low values 1 | S. cerevisiae deletion strains, locus YLR330W, strain CHS5, hits give low values 1 | S. cerevisiae deletion strains, locus YLR342W, strain FKS1 (second series), hits give low values 1.02 | S. cerevisiae deletion strains, locus YLR342W, strain FKS1, hits give low values 1.03 | S. cerevisiae deletion strains, locus YLR357W, strain rsc2, hits give low values 1.01 | S. cerevisiae deletion strains, locus YLR370C, strain arc18, hits give low values 0.999 | S. cerevisiae deletion strains, locus YLR371W, strain rom2, hits give low values 0.959 | S. cerevisiae deletion strains, locus YLR384C, strain iki3, hits give low values 1.01 | S. cerevisiae deletion strains, locus YLR418C, strain cdc73, hits give low values 0.928 | S. cerevisiae deletion strains, locus YML016C, strain PPZ1, hits give low values 1.01 | S. cerevisiae deletion strains, locus YML032C, strain rad52, hits give low values 0.968 | S. cerevisiae deletion strains, locus YML120C, strain ndi1, hits give low values 0.998 | S. cerevisiae deletion strains, locus YML124C, strain tub3, hits give low values 0.986 | S. cerevisiae deletion strains, locus YMR058W, strain fet3, hits give low values 1 | S. cerevisiae deletion strains, locus YMR078C, strain ctf18, hits give low values 0.963 | S. cerevisiae deletion strains, locus YMR125W, strain sto1, hits give low values 1.01 | S. cerevisiae deletion strains, locus YMR129W, hits give low values 1 | S. cerevisiae deletion strains, locus YMR205C, strain PFK2, hits give low values 1.03 | S. cerevisiae deletion strains, locus YMR223W, strain ubp8, hits give low values 0.989 | S. cerevisiae deletion strains, locus YMR231W, strain pep5, hits give low values 0.988 | S. cerevisiae deletion strains, locus YMR263W, strain SAP30, hits give low values 1.03 | S. cerevisiae deletion strains, locus YMR307W, strain GAS1, hits give low values 1.02 | S. cerevisiae deletion strains, locus YNL067W, strain RPL9B, hits give low values 1.01 | S. cerevisiae deletion strains, locus YNL071W, strain lat1, hits give low values 1 | S. cerevisiae deletion strains, locus YNL128W, strain TEP1, hits give low values 1.01 | S. cerevisiae deletion strains, locus YNL153C, strain GIM3, hits give low values 1.01 | S. cerevisiae deletion strains, locus YNL175C, strain NOP13, hits give low values 1.02 | S. cerevisiae deletion strains, locus YNL183C, strain NPR1, hits give low values 0.887 | S. cerevisiae deletion strains, locus YNL197C, strain WHI3, hits give low values 1.01 | S. cerevisiae deletion strains, locus YNL209W, strain ssb2, hits give low values 0.994 | S. cerevisiae deletion strains, locus YNL224C, strain SQS1, hits give low values 1.01 | S. cerevisiae deletion strains, locus YNL233W, strain BNI4, hits give low values 1.02 | S. cerevisiae deletion strains, locus YNL248C, strain rpa49, hits give low values 1.05 | S. cerevisiae deletion strains, locus YNL250W, strain rad50, hits give low values 0.93 | S. cerevisiae deletion strains, locus YNL271C, strain bni1, hits give low values 0.967 | S. cerevisiae deletion strains, locus YNL307C, strain MCK1, hits give low values 0.977 | S. cerevisiae deletion strains, locus YNL322C, strain KRE1 (second series), hits give low values 1.01 | S. cerevisiae deletion strains, locus YNL322C, strain KRE1, hits give low values 1.02 | S. cerevisiae deletion strains, locus YNR049C, strain mso1, hits give low values 1.01 | S. cerevisiae deletion strains, locus YNR052C, strain pop2, hits give low values 0.983 | S. cerevisiae deletion strains, locus YOL006C, strain TOP1, hits give low values 1.03 | S. cerevisiae deletion strains, locus YOL012C, strain htz1 0.735 | S. cerevisiae deletion strains, locus YOL147C, strain pex11, hits give low values 0.973 | S. cerevisiae deletion strains, locus YOR001W, strain rrp6, hits give low values 0.964 | S. cerevisiae deletion strains, locus YOR061W, strain CKA2, hits give low values 1.01 | S. cerevisiae deletion strains, locus YOR069W, strain VPS5, hits give low values 1.02 | S. cerevisiae deletion strains, locus YOR070C, strain gyp1, hits give low values 1.02 | S. cerevisiae deletion strains, locus YOR080W, strain dia2, hits give low values 1.01 | S. cerevisiae deletion strains, locus YOR083W, strain WHI5 (second series), hits give low values 1.01 | S. cerevisiae deletion strains, locus YOR083W, strain WHI5, hits give low values 1.04 | S. cerevisiae deletion strains, locus YOR106W, strain vam3, hits give low values 1.05 | S. cerevisiae deletion strains, locus YOR136W, strain idh2, hits give low values 0.964 | S. cerevisiae deletion strains, locus YOR144C, strain elg1, hits give low values 0.982 | S. cerevisiae deletion strains, locus YOR184W, strain ser1, hits give low values 0.979 | S. cerevisiae deletion strains, locus YOR231W, strain MKK1, hits give low values 0.89 | S. cerevisiae deletion strains, locus YOR265W, strain rbl2, hits give low values 1.01 | S. cerevisiae deletion strains, locus YOR270C, strain vph1, hits give low values 1.03 | S. cerevisiae deletion strains, locus YOR290C, strain snf2, hits give low values 1.05 | S. cerevisiae deletion strains, locus YOR316C, strain cot1, hits give low values 0.979 | S. cerevisiae deletion strains, locus YPL051W, strain arl3, hits give low values 1.03 | S. cerevisiae deletion strains, locus YPL055C, strain LGE1, hits give low values 0.959 and 1.03 | S. cerevisiae deletion strains, locus YPL078C, strain atp4, hits give low values 1.06 | S. cerevisiae deletion strains, locus YPL106C, strain sse1, hits give low values 1.04 | S. cerevisiae deletion strains, locus YPL240C, strain hsp82, hits give low values 1 | S. cerevisiae deletion strains, locus YPL241C, strain CIN2, hits give low values 1.01 | S. cerevisiae deletion strains, locus YPL256C, strain CLN2, hits give low values 0.926 | S. cerevisiae deletion strains, locus YPR119W, strain clb2, hits give low values 0.968 | S. cerevisiae deletion strains, locus YPR141C, strain kar3, hits give low values 0.957 | S. cerevisiae deletion strains, locus YPR163C, strain tif3, hits give low values 0.96 | S. cerevisiae deletion strains, locus YPR167C, strain met16, hits give low values 0.977 | S. cerevisiae deletion strains, strain wtn01, hits give low values 0.983 | S. cerevisiae strains, strain wild type, hits give low values 1.01

From PubChem BioAssay AID1159580 (chemical genetic matrix, 2015)
